# Screens (PubChem BioAssay)
# gsp agonist – activates gsp, the McCune-Albright syndrome mutation | gsp mutant cells, cAMP HTRF, 30 min | Potency, µM (titrated, usually from 76.9 µM), without a hit: at the top dose activation (cAMP increase), actives largely listed as activators | hit rate 0.13% among 340,000 | AID 624287; active = well fitted activation curve with a large enough effect; inconclusive = small, poorly fitted or top-dose-only effect, or another doubt; inactive = no such curve, though single readings can be large or run the other way; cell line not stated here;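 also: phosphodiesterase inhibitor Ro 20-1724 added with compounds to block cAMP breakdown; potency is read from the fitted curve at half-maximal effect; nearly all actives have a fitted effect of over 60% in size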
#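 Cells stably selected in G418 were plated at 2000/well, grown 16-24 hr, then given compounds in DMSO with the PDE inhibitor […] (300 uM solution added) for 30 min at 37C; cAMP was read by HTRF.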
# gsp antagonist – antagonists of gsp mutant (McCune-Albright syndrome) | gsp-mutant cells, cAMP HTRF, 30 min | Potency, µM (top dose mostly 76.9 µM), inactives show top-dose activity change, negative = inhibition, hits mostly inhibitors | hit rate 0.4% among 340,000 | AID 624288; calls by dose curve; cell line not stated here;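 also: intracellular cAMP measured with PDE inhibitor Ro 20-1724 present during compound exposure; potency is read from the fitted curve at half-maximal effect; % is scaled to controls: 0 for no effect and ±100 for the full control effect; nearly all actives have a fitted effect of over 65% in size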
#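 Cells, 2000/well, grown 16–24 h in DMEM 10% FBS with 0.5 mg/ml G418, then compounds plus […] (300 uM addition stock), 30 min at 37C. cAMP read by HTRF (cAMP-d2 and anti-cAMP antibody-K in lysis buffer) after 30 min RT.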
# RXFP1 ag – agonists of human relaxin receptor RXFP1; HEK293T-RXFP1 cAMP TR-FRET, 30 min; response scale: percent of porcine relaxin response, buffer zero; Potency, µM (titrated, usually from 57.5 µM), for the others: at the highest dose activation, usual class: activators; hit rate 0.3% among 370,000; AID 2676; active = well fitted activation curve with a large enough effect; inconclusive = small, poorly fitted or top-dose-only effect; also: potency is read from the fitted curve at half-maximal effect; % is scaled to controls: 0 for no effect and ±100 for the full control effect; nearly all actives have a fitted effect of over 60% in size
# Target sequence (Q9HBX9 whole entry, looked up): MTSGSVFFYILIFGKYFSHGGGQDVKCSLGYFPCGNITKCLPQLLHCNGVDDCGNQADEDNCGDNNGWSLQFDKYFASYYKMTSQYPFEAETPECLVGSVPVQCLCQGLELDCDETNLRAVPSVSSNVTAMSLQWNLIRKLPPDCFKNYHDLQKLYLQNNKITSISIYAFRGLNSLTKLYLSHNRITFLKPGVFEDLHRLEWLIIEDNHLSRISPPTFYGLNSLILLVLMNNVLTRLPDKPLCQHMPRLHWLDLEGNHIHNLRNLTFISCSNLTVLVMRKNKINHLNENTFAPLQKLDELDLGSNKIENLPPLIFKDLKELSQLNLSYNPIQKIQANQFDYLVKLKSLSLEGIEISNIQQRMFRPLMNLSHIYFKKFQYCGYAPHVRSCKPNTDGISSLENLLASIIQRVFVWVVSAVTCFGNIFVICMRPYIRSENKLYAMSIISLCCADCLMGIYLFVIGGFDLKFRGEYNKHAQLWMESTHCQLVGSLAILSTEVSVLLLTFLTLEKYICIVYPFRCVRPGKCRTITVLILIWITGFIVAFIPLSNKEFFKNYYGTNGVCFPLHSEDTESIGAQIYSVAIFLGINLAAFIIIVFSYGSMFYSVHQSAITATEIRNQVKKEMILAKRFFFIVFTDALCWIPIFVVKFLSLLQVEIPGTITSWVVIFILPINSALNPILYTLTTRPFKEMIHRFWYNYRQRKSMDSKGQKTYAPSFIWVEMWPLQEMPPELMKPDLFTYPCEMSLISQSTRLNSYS
#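 HEK293T cells stably expressing RXFP1 were pretreated with the PDE4 inhibitor Ro 20174, exposed to compounds for 30 min at 37C, lysed, and cAMP was read by TR-FRET. Data normalized to buffer (basal) and 29 nM porcine relaxin (100%).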
# Akt phos inh – blocks phosphorylation of Akt; hit rate 0.32% among 360,000; AID 651550; activity change, % for hits at 50 µM; Neuro2A IGF-stimulated pAkt S473 HTRF, 20 min; active compounds read low; in the data active = activity change below about -80%; inconclusive = mostly about -51% to -80%; also: % is scaled to controls: 0 for no effect and ±100 for the full control effect
#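 Neuro2A cells in DMEM with 0.5% FBS, overnight at 37 deg C, given compound at single 50 µM final, then IGF (6 nM final) for 20 min at 37 deg C. Lysed; phospho-Akt Ser473 by HTRF after 24 h, 665/615 ratio.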
# TSHR antag – antagonists of human thyroid stimulating hormone receptor. TSHR-expressing cells, TSH-stimulated cAMP HTRF, 2 h; active compounds read low. activity change, negative = inhibition, % at 11.5 µM. hit rate 0.2% among 330,000. AID 504810;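 active = activity change below a set negative limit, meaning inhibition stronger than a set level, cut at about -70% in these data; inconclusive = activity change between two set negative limits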; also: % is scaled to controls: 0 for no effect and ±100 for the full control effect
#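 Competitive HTRF cAMP read-out (cryptate anti-cAMP antibody, cAMP-d2; 30 min, room temperature) in freshly harvested TSHR cells. Compounds added before TSH at EC80 (4nM final), followed by 2 hours' incubation at 37 deg C.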
# RXFP1 antag – antagonists of human relaxin receptor RXFP1 | HEK293-RXFP1, relaxin-stimulated cAMP HTRF, 30 min; active compounds read low | hit rate 0.59% among 350,000 | activity change, negative = inhibition, % at 57.5 µM | AID 1259400 | Q9HBX9;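 active = activity change of -60% or lower, but not beyond a set lower limit; inconclusive = change between -60% and -40%, or beyond the set limit; inactive = change above -40%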; also: % is scaled to controls: 0 for no effect and ±100 for the full control effect
# * hit, by the source's call; i = inactive; ? = inconclusive; / = not tested or not shown; [ ] = another dose, or the depositor's remark. Compounds with a hit are over-represented: about 1.3% of the library has one in this group of screens.
SMILES,gsp agonist,gsp antagonist,RXFP1 ag,Akt phos inh,TSHR antag,RXFP1 antag
CCc1ccc2oc(C(=O)NCc3ccc(S(N)(=O)=O)cc3)c(C)c2c1,18%,-1%,17%,i,1,-120*
Cc1ccc(C(=O)NCCC(=O)NCc2ccco2)cc1,?,0%,1%,i,3,0
CCn1c(SCC(=O)Nc2nc3ccccc3s2)nnc1-c1ccc(Br)cc1,13%,18%,?,-89%*,8,-1
COc1cc(NC(C)=O)ccc1NC(=O)c1cc2ccccc2o1,5%,3%,2%,i,1,-6
N#Cc1c(Cl)cccc1N1CCSCC1,/,/,/,i,/,/
Cc1ccccc1C(=O)Nc1nnc(S(=O)(=O)N(C)Cc2ccco2)s1,?,-16%,5%,i,-11,-3
O=C(CCSc1ccc(Br)cc1)c1ccc(O)cc1,49%,-3%,0%,i,-7,8
CCn1c(COc2cccc(C)c2)nnc1SCC(=O)Nc1cccc(C(=O)OC)c1,-2%,28µM*,1%,i,-13,-5
CC1(C(=O)NCc2ccccc2)CCC(=O)N1C1CC1 (stereo unspecified),/,/,/,i,/,/
CCCCCC(=O)Nc1ccc(C(=O)CN2C(=O)NC3(CCCCCC3)C2=O)cc1,16%[15.4 µM],8%,0%,i,13,-90*
Cc1ccc(NC(=O)C2CCN(S(=O)(=O)c3c(C)noc3/C=C/N(C)C)CC2)cc1,?,-13%,-2%,i,-3,-112*
CCOC(=O)c1sc(=NC(=O)c2ccc(S(=O)(=O)N(C)c3ccccc3)cc2)n(C)c1C,6%,-4%,4µM*,i,-5,3
CCC(=O)N(CCC(c1ccco1)c1ccccc1OC)Cc1cccs1 (stereo unspecified),-17%,?,0%,/,-10,-13
CCCCN(CC)C(=O)CSc1nc2c(sc(=S)n2-c2ccc(OCC)cc2)c(=O)[nH]1,-13%,?,-1%,i,-26,0
CCOc1ccc(Oc2ccc(C(F)(F)F)cc2NC(=O)C2=COCCO2)cc1,4%,-2%,-1%,i,3,-12
CC(C)(C)c1cc(-c2csc(Nc3ccccc3)[n+]2Cc2ccc(C(=O)O)cc2)cc(C(C)(C)C)c1O,8%[15.4 µM],32µM*,2%,i,-11,-29
COc1ccccc1N1CCN(CC(O)COc2cc(OC)c(OC)c(OC)c2)CC1 (stereo unspecified),/,/,/,/,/,8
COc1ccc(-c2noc(CCC(=O)N3CCN(c4cccc(C(F)(F)F)c4)CC3)n2)cc1,-47%,?,1%,i,-24,-10
CSc1ccccc1NC(=O)CN(C)C(=O)COc1ncnc2ccccc12,-12%[15.4 µM],16%,/,i,0,-8
CCOC(=O)C(=CNc1cc(C)nn1-c1ccccc1)C(=O)OCC,-70%,?,1%,i,-18,-1
Cc1ccc(OCc2nc(-c3ccc(C(=O)N4CCN(c5cccc(C(F)(F)F)c5)CC4)cc3)oc2C)cc1,/,/,2%,/,/,-7
CC1(C(=O)Nc2nccs2)CCN1C(=O)CC(c1ccccc1)c1ccccc1 (stereo unspecified),/,/,/,i,/,/
COC(=O)c1cccc(NC(=O)c2ccc3c(c2)C(=O)N(Cc2cccnc2)C3=O)c1,-13%,?,0%,i,-16,-34
CC(=O)N(C(C)=O)N1C(=O)/C(=C/c2ccc(Cl)cc2)SC1=S,-15%[15.4 µM],-6%,1%,i,0,-109*
Cc1ccc(S(=O)(=O)CC(=O)N(CCCN2CCOCC2)c2nc3c(F)cccc3s2)cc1,7%[15.4 µM],-19%,1%,i,0,?
SMILES,gsp agonist,gsp antagonist,RXFP1 ag,Akt phos inh,TSHR antag,RXFP1 antag
CN1CCN(C(=O)C23CC4CC(C)(CC(C)(C4)C2)C3)CC1,-18%,5%,1%,i,-6,3
CC(=O)c1cccc(Nc2nc(=O)c3cccnc3s2)c1,?,4%,10%,i,1,-1
Cn1c(=O)c2c(nc(N3CCCC3)n2C)n(C)c1=O,20µM*,-5%,15%,i,-2,-2
O=C(Nc1c(C(=O)Nc2cccc(F)c2)oc2ccccc12)c1ccc2c(c1)OCO2,47%,-1%,?,-112%*,-7,6
CC(C)(C)c1ccc(C(=O)CCCCl)cc1,/,/,/,/,/,-7
CN(CC(=O)Nc1nc2ccccc2s1)S(=O)(=O)c1ccc(Br)cc1,-10%,40µM*,-6%,i,-23,-35
O=C(O)c1cc(-c2ccco2)nc2ccc(Br)cc12,?,10%,13µM*,i,9,2
CCOc1ccccc1N1CCN(C(=O)c2cc(-c3cc(OC)ccc3OC)nc3ccccc23)CC1,23%,14µM*,2%,i,-22,2
Oc1ccc(N=Nc2nc(-c3ccccc3)c(-c3ccccc3)[nH]2)cc1,-16%,28µM*,0%,i,-18,-8
COc1ccc(NC(=O)CN(C)CC(=O)N2CCCCCC2)cc1,6%[15.4 µM],8%,0%,i,15,-90*
O=c1[nH]c2ccc(NC(=S)NC3CCCCC3)cc2[nH]1,-17%[15.4 µM],/,-1%,i,-5,-9
O=C(c1cc(Cl)nc2ccccc12)N1CCN(S(=O)(=O)c2cccc(C(F)(F)F)c2)CC1,14%[15.4 µM],-3%,-1%,i,8,-77*
CCOc1cc(-c2ccc(OC(=O)c3ccccc3F)cc2)cc(=O)c2c(C)oc(C)c12,/,/,-2%,/,/,-97*
O=[N+]([O-])c1ccc(N=Nc2ccc(O)c3ccccc23)cc1,16%,25µM*,/,i,/,?
COc1ccc(OCCC(=O)OCC(=O)NCc2ccco2)cc1,25%,-24%,1%,i,12,-3
CCCCSc1nnc(-c2ccc(C)cc2)n1C,-12%,4%,-1%,-113%*,-24,-15
CCN1C(=O)[C@H]2[C@@H](c3ccc(C)cc3)N[C@]3(CCCN(CCC(C)C)C3=O)[C@H]2C1=O,-50%,/,/,i,/,6
CCC(=O)Nc1c(-c2ccccc2Cl)c(=O)c2ccccc2n1CC,16µM*,8%,0%,i,-5,-9
O=C1Nc2ccc(Br)cc2/C1=C/C(=O)c1ccc2c(c1)OCO2,15%,3%,4%,i,-18,-84*
FC(F)(F)c1ccc(N2CCN(c3ncnc4c3nnn4Cc3ccccc3)CC2)nc1,17%,4%,-2%,-86%*,1,-10
